Measurements reported in PubChem BioAssay (NCATS).
Values joined by “and” are separate entries in the source; they are usually repeats but may differ in a detail not shown here. Identical values can stand only once. Results filed as inconclusive are left out. Active and inactive are the calls of the source. The call rests on the fitted dose curve; in most records, active means well fitted cell-killing curve with a large enough effect; inconclusive means small, poorly fitted or top-dose-only effect; inactive means no such curve, though single readings can be large or run the other way.
Potency means the concentration at half of the fitted maximal effect.

Experiment: qHTS of pediatric cancer cell lines to identify multiple opportunities for drug repurposing: Confirmatory screen for Rh41 cells (AID 1347123);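 further: 48 h compound exposure; nearly all actives have a fitted effect of over 60% in size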
Details: Rh41 rhabdomyosarcoma cells, viability/cytotoxicity qHTS; series mostly up to 45.9 µM; activity change, negative = cytotoxic: at the top concentration
Source text: Drug repurposing or repositioning has been offered as a strategy for drug development in oncology programs. This approach has special potential for childhood cancers and other rare or orphan diseases, where the expected return on new drug development has been a disincentive to pharmaceuticals.
In this project we exploit the poly-pharmacology of drugs to discover new indications via phenotypic screening of a panel of 19 well-characterized cell lines derived from solid tumors seen in children and adolescents. The goal is to identify approved drugs with previously unrecognized anticancer properties that has the potential to reveal new mechanisms and biological processes involved in carcinogenesis or drug resistance. We employed a titration-based paradigm (quantitative high-throughput screening or qHTS), where all compounds were tested at multiple concentrations for their effect on cell viability. Concentration-response curves (CRCs) were derived directly from the primary screen, and both potency and efficacy values were used to identify compounds with robust bioactivity profiles. We screened the NIH Chemical Genomics Center (NCGC) Pharmaceutical Collection (NPC) and Mechanism Interrogation Plate (MIPE) small molecule collections of approved and investigational compounds against these cell lines; and measured metabolically active cells after 48 hours of compound treatment as a proxy for cell viability.
Assay Submitter: Nathalia J. Martinez, National Center for Advancing Translational Sciences, National Institutes of Health, Rockville, MD, USA; email: natalia.martinez@nih.gov
[1] Shen, M et al. Quantitative high-throughput phenotypic screening of pediatric cancer cell lines identifies multiple opportunities for drug repurposing. Oncotarget 2017 Dec 19;9(4):4758-4772. PMID 29435139.
The cells were obtained from University of North Carolina (UNC), Pediatric Preclinical Testing Program (PPT), and Coriell Institute (CI).
qHTS cell viability assay:
Cells were assayed in growth media at a density of 500-1,000 cells/well. Five microliters of cells were dispensed into 1,536-well, white, solid-bottom, TC-treated plates (Greiner Bio One) using a multidrop dispenser and incubated at 37 degrees C, 5% CO2, under a humidified atmosphere for 5 hours. Twenty-three nanoliters of compounds and controls (neutral control DMSO or positive control bortezomib at final concentration of 2.3 µM) were subsequently transferred by Kalypsys pintool. For primary screens, the MIPE collection was tested at 11-point dilutions (final concentrations range from 0.78 nM to 46 µM) and the NPC collection at 8-point dilutions (final concentrations range from 0.59 nM to 46 µM). Compounds tested in follow-up screens were assayed at 11-point dilutions. Cells were incubated for 48 hours, followed by addition of 3 µL of CellTiter-Glo (Promega). After a 15 min incubation at room temperature, samples were analyzed for luminescence intensity using a ViewLux High-throughput CCD imager equipped with clear filters.
For `CCc1nc(N)nc(N)c1-c1ccc(Cl)cc1`, the Potency was 10.4 µM (active). For `c1cnc2cc3c(cc2n1)C1CNCC3C1`, the “activity change, negative = cytotoxic” value was 6.77% (inactive). For `COc1cc(C(C)=O)ccc1OCCCN1CCC(c2noc3cc(F)ccc23)CC1`, the Potency was 18.5 µM (active). With `Nc1ccn([C@@H]2O[C@H](CO)[C@@H](O)C2O)c(=O)n1` (stereo partly drawn) the “activity change, negative = cytotoxic” value was 0.762% (inactive). In the case of `Cc1ccc(NC(=O)c2ccc(CN3CCN(C)CC3)cc2)cc1Nc1nccc(-c2cccnc2)n1`, the “activity change, negative = cytotoxic” value is reported as -26.1% (inactive). For `CN(C)c1ccc(O)c2c1C[C@H]1C[C@H]3[C@H](N(C)C)C(=O)C(C(N)=O)=C(O)[C@@]3(O)C(=O)C1=C2O`, the “activity change, negative = cytotoxic” value was -28.7% (inactive). For `CN(C)c1ccc2nc3ccc(=[N+](C)C)cc-3sc2c1`, the Potency was 2.61 µM (active). In the case of `CCN(CC)C(=S)SSC(=S)N(CC)CC`, the Potency is reported as 0.261 µM (active). In the case of `Cc1c(C(=O)NN2CCCCC2)nn(-c2ccc(Cl)cc2Cl)c1-c1ccc(Cl)cc1`, the Potency is reported as 18.5 µM (active). With `Nc1nc(OCc2ccccc2)c2[nH]cnc2n1` the “activity change, negative = cytotoxic” value was -10.8% (inactive). With `Nc1ncn([C@H]2C[C@H](O)[C@@H](CO)O2)c(=O)n1` the “activity change, negative = cytotoxic” value was 14.6% (inactive). With `C=C(c1ccc(C(=O)O)cc1)c1cc2c(cc1C)C(C)(C)CCC2(C)C` the “activity change, negative = cytotoxic” value was -13.3% (inactive). In the case of `CCCCc1ccc2nc(NC(=O)OC)[nH]c2c1`, the Potency is reported as 0.131 µM (active). In the case of `O=C(CCc1ccc(O)cc1)c1c(O)cc(O)cc1O`, the “activity change, negative = cytotoxic” value is reported as -6.94% (inactive). In the case of `Cc1ccc(Nc2nccc(N(C)c3ccc4c(C)n(C)nc4c3)n2)cc1S(N)(=O)=O`, the Potency is reported as 10.4 µM (active). For `CS(=O)(=O)OCCCCOS(C)(=O)=O`, the “activity change, negative = cytotoxic” value was -1.52% (inactive). In the case of `Cc1nc(Nc2ncc(C(=O)Nc3c(C)cccc3Cl)s2)cc(N2CCN(CCO)CC2)n1`, the Potency is reported as 2.61 µM (active). With `CCN(CCO)CCCC(C)Nc1ccnc2cc(Cl)ccc12` (stereo not drawn) the “activity change, negative = cytotoxic” value was -18.1% (inactive). For `C[C@]12CCC(=O)C=C1CC[C@@H]1[C@H]2[C@@H](O)C[C@@]2(C)[C@H]1CC[C@]2(O)C(=O)CO`, the “activity change, negative = cytotoxic” value was -19.9% (inactive). In the case of `CCN(CC)CCOc1ccc(Nc2ncc3cc(-c4c(Cl)cccc4Cl)c(=O)n(C)c3n2)cc1`, the Potency is reported as 9.27 µM (active). With `Oc1ccc(-c2nc(-c3ccc(F)cc3)c(-c3ccncc3)[nH]2)cc1` the Potency was 1.47 µM (active). For `CC(=O)O[C@H]1C(=O)[C@@]2(C)C([C@H](OC(=O)c3ccccc3)[C@]3(O)C[C@H](OC(=O)[C@H](O)[C@@H](NC(=O)c4ccccc4)c4ccccc4)C(C)=C1C3(C)C)[C@]1(OC(C)=O)CO[C@@H]1C[C@@H]2O` (stereo partly drawn), the Potency was 0.0104 µM (active). With `O=C1c2c(O)cc(O)cc2OC(c2ccc(O)c(O)c2)C1O` (stereo not drawn) the “activity change, negative = cytotoxic” value was 33.8% (inactive). In the case of `CC[C@]1(O)C[C@H]2CN(CCc3c([nH]c4ccccc34)[C@@](C(=O)OC)(c3cc4c(cc3OC)N(C=O)[C@H]3[C@@](O)(C(=O)OC)[C@H](OC(C)=O)[C@]5(CC)C=CCN6CC[C@]43[C@@H]65)C2)C1`, the Potency is reported as 23.3 nM (active) and 18.5 nM (active). With `O=C(NCC1CCCCN1)c1cc(OCC(F)(F)F)ccc1OCC(F)(F)F` (stereo not drawn) the “activity change, negative = cytotoxic” value was 3.07% (inactive). In the case of `Nc1nc(Cl)nc2c1ncn2[C@H]1C[C@H](O)[C@@H](CO)O1`, the “activity change, negative = cytotoxic” value is reported as -24.6% (inactive). In the case of `CC(C)C[C@H](NC(=O)[C@H](Cc1ccccc1)NC(=O)c1cnccn1)B(O)O`, the Potency is reported as 0.0165 µM (active). For `CCOc1cc(CC(=O)N[C@@H](CC(C)C)c2ccccc2N2CCCCC2)ccc1C(=O)O`, the “activity change, negative = cytotoxic” value was 9.55% (inactive).
